Source: PubChem BioAssay AID1159580 (chemical genetic matrix, 2015)
“And” between values parts separate entries of the source, which are not always exact repeats. Equal values may be shown once. In all, about 5,500 compounds went through this assay and about 2,000 (36%) were called active. Inconclusive results (about 18%) are left out. Rule as the data show it: active = normalized growth mostly below about 0.91 (no sharp cut-off); inconclusive = no clear call, values can overlap the other calls; inactive = mostly above about 0.92. Some of the results follow.

Assay: chemical genetic growth profiling, strain panel (AID 1159580);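 also: tested at 20 µM; growth read once vehicle control cultures reached saturation at 30 °C; 1 = growth at the plate median or of vehicle wells; lower values mean less growth of the strain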
Conditions: S. cerevisiae deletion strains, growth OD

Measured: normalized growth

S=c1[nH]c2ccccc2s1
0.99 (inactive) and 0.818 (active): locus YJL095W, strain BCK1, stronger effect = lower value
1 (inactive) and 0.821 (active): locus YHR030C, strain SLT2, stronger effect = lower value
active: locus YAL026C, strain drs2, stronger effect = lower value 0.891 | locus YDR137W, strain rgp1, stronger effect = lower value 0.808 | locus YDR195W, strain ref2 1.18 [resistant] | locus YGR229C, strain SMI1, stronger effect = lower value 0.804 | locus YGR252W, strain gcn5, stronger effect = lower value 0.691 | locus YHR027C, strain rpn1, stronger effect = lower value 0.903 | locus YHR079C, strain IRE1, stronger effect = lower value 0.78 | locus YJR066W, strain TOR1, stronger effect = lower value 0.732
inactive: locus YAL013W, strain DEP1, stronger effect = lower value 1 | locus YAL021C, strain ccr4, stronger effect = lower value 0.941 | locus YAL030W, strain snc1, stronger effect = lower value 0.992 | locus YBL061C, strain skt5, stronger effect = lower value 0.986 | locus YBR009C, strain hhf1, stronger effect = lower value 0.972 | locus YBR021W, strain FUR4, stronger effect = lower value 1.06 | locus YBR023C, strain chs3, stronger effect = lower value 1.01 | locus YBR171W, strain sec66, stronger effect = lower value 0.965 | locus YBR229C, strain ROT2, stronger effect = lower value 0.989 | locus YBR231C, strain swc5, stronger effect = lower value 0.946 | locus YBR279W, strain paf1, stronger effect = lower value 0.982 | locus YCL011C, strain gbp2, stronger effect = lower value 0.966 | locus YCL016C, strain dcc1, stronger effect = lower value 1.02 | locus YCL029C, strain bik1, stronger effect = lower value 0.989 | locus YCL069W, strain vba3, stronger effect = lower value 0.983 | locus YCR088W, strain abp1, stronger effect = lower value 0.981 | locus YDL005C, strain med2, stronger effect = lower value 0.996 | locus YDL035C, strain GPR1, stronger effect = lower value 0.948 | locus YDL040C, strain nat1, stronger effect = lower value 0.983 | locus YDL074C, strain BRE1, stronger effect = lower value 0.975 | locus YDL101C, strain DUN1, stronger effect = lower value 0.99 | locus YDL134C, strain PPH21, stronger effect = lower value 0.985 | locus YDL185W, strain tfp1, stronger effect = lower value 0.979 | locus YDL192W, strain arf1, stronger effect = lower value 0.985 | locus YDR001C, strain nth1, stronger effect = lower value 0.992 | locus YDR069C, strain doa4, stronger effect = lower value 0.951 | locus YDR101C, strain arx1, stronger effect = lower value 1.01 | locus YDR150W, strain NUM1, stronger effect = lower value 0.986 | locus YDR159W, strain sac3, stronger effect = lower value 0.992 | locus YDR162C, strain NBP2, stronger effect = lower value 0.986 | locus YDR297W, strain sur2, stronger effect = lower value 0.97 | locus YDR318W, strain mcm21, stronger effect = lower value 0.996 | locus YDR334W, strain swr1, stronger effect = lower value 0.972 | locus YDR335W, strain msn5, stronger effect = lower value 0.984 | locus YDR388W, stronger effect = lower value 0.987 | locus YDR392W, strain spt3, stronger effect = lower value 0.879 | locus YDR502C, strain sam2, stronger effect = lower value 1 | locus YEL003W, strain gim4, stronger effect = lower value 0.952 | locus YEL037C, strain rad23, stronger effect = lower value 0.975 | locus YEL061C, strain CIN8 (second series), stronger effect = lower value 0.973 | locus YEL061C, strain CIN8, stronger effect = lower value 1.01 | locus YER015W, strain faa2, stronger effect = lower value 0.965 | locus YER016W, strain bim1, stronger effect = lower value 0.987 | locus YER110C, stronger effect = lower value 0.998 | locus YER111C, strain swi4, stronger effect = lower value 0.979 | locus YER155C, strain BEM2 (second series), stronger effect = lower value 0.986 | locus YER155C, strain BEM2, stronger effect = lower value 0.986 | locus YER167W, strain BCK2, stronger effect = lower value 1.02 | locus YFR010W, strain ubp6, stronger effect = lower value 0.95 | locus YGL078C, strain dbp3, stronger effect = lower value 1.02 | locus YGL086W, strain mad1, stronger effect = lower value 0.965 | locus YGL167C, strain pmr1, stronger effect = lower value 0.995 | locus YGL173C, strain kem1, stronger effect = lower value 0.91 | locus YGL227W, strain vid30, stronger effect = lower value 0.996 | locus YGL240W, strain doc1, stronger effect = lower value 0.923 | locus YGL248W, strain PDE1, stronger effect = lower value 0.991 | locus YGL253W, strain hxk2, stronger effect = lower value 0.938 | locus YGR078C, strain PAC10, stronger effect = lower value 0.958 | locus YGR135W, strain pre9, stronger effect = lower value 0.964 | locus YHR013C, strain ard1, stronger effect = lower value 1.02 | locus YHR079C, strain IRE1 (second series), stronger effect = lower value 1.01 | locus YHR094C, strain hxt1, stronger effect = lower value 1.02 | locus YHR129C, strain ARP1, stronger effect = lower value 0.992 | locus YHR142W, strain chs7, stronger effect = lower value 1.01 | locus YHR200W, strain rpn10, stronger effect = lower value 1.01 | locus YIL066C, strain RNR3, stronger effect = lower value 0.986 | locus YIL073C, strain SPO22, stronger effect = lower value 0.844 | locus YIL125W, strain kgd1, stronger effect = lower value 1.01 | locus YIR030C, strain dcg1, stronger effect = lower value 1.01 | locus YJL092W, strain hpr5, stronger effect = lower value 0.984 | locus YJL095W, strain BCK1 (second series), stronger effect = lower value 0.975 | locus YJL115W, strain asf1, stronger effect = lower value 0.983 | locus YJL129C, strain trk1, stronger effect = lower value 0.966 | locus YJL134W, strain LCB3, stronger effect = lower value 1 | locus YJL154C, strain vps35, stronger effect = lower value 0.983 | locus YJL164C, strain tpk1, stronger effect = lower value 1 | locus YJL166W, strain qcr8, stronger effect = lower value 0.962 | locus YJL168C, strain set2, stronger effect = lower value 0.996 | locus YJL187C, strain SWE1 (second series), stronger effect = lower value 0.964 | locus YJR043C, strain POL32, stronger effect = lower value 1 | locus YJR075W, strain HOC1, stronger effect = lower value 1.02
